Source: PubChem BioAssay
The source made the active and inactive calls. Unless noted, the rule behind the calls is not given here.

What was measured:
[1] = tested on: Wnt5a (protein binding on small-molecule microarray); assay: small molecules binding Wnt5a protein – biophysical, small-molecule microarray, 635/667 nm fluorescence, primary screen (AID 1142); conditions: 635 nm fluorescence, higher = more signal;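 note: fluorescence read at 667 nm with signal to noise per printed feature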
[2] = ATP-based viability of Huh7 replicon cells – cell-based, CellTiter-Glo luminescence, basal, 48 h, cytotoxicity control for HCV replication inhibitor project, primary screen (AID 1143); conditions: higher = more signal, called active from +8 up or from −8 down;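 note: Huh7 hepatoma cells carrying a hepatitis C replication reporter with no stimulus; test concentration not given here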
[3] = Pseudomonas biofilm growth suppression – PAO1 strain, BacTiter-Glo luminescence, LB-PBS, primary screen (AID 1144); conditions: P. aeruginosa PAO1 biofilm, 12 h, higher = more signal
[4] = basal CRE-LacZ reporter activity in PC12 – cell-based, unstimulated, primary screen (AID 1145); conditions: no forskolin, luminescence, 4.5 h, higher = more signal, called active from +8 up or from −8 down
[5] = forskolin-driven CRE-LacZ activity in PC12 – cell-based, CRE-LacZ reporter, forskolin-stimulated, primary screen (AID 1146); conditions: luminescence, 4.5 h, higher = more signal, called active from +8 up or from −8 down;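 note: PC12 cells with 6xCRE LacZ reporter stimulated by forskolin 10 µM; beta-galactosidase reporter signal reflecting CREB driven transcription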
[6] = molecular target: Streptavidin (Streptomyces avidinii) (UniProt P22629); assay: compounds binding control protein streptavidin – biophysical, small-molecule microarray, 635/667 nm fluorescence, artefact control for SMM compound annotation, primary screen (AID 1147); conditions: higher = more signal;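 note: signal reflects streptavidin binding to arrayed compounds as a control protein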
[7] = probe aInhba binding on compound microarray – biochemical, small-molecule microarray, 635/667 nm fluorescence, primary screen (AID 1148); conditions: higher = more signal;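 note: score merges 667nm spot fluorescence with signal-to-noise for antibody binding to printed compounds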
Torsin-1A (Homo sapiens) [8] = molecular target: Torsin-1A (Homo sapiens) (UniProt O14656); assay: TOR1A wild-type binding on microarray – cell lysate, small-molecule microarray, lysate, 635/667 nm, primary screen (AID 1149); conditions: COS7 hTOR1A-WT lysate, 635 nm fluorescence, higher = more signal
Torsin-1A (Homo sapiens) [9] = molecular target: Torsin-1A (Homo sapiens) (UniProt O14656); assay: torsin A mutant lysate binding on microarrays – cell lysate, small-molecule microarray, COS7 lysate, 635/667 nm fluorescence, primary screen (AID 1150); conditions: COS7 hTOR1A mutant lysate, 635 nm fluorescence, higher = more signal;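 note: score pools 667 nm emission and signal to noise measuring lysate protein binding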
[10] = tested on: Sonic hedgehog protein (Shh); assay: Sonic hedgehog microarray binding compounds – biochemical, small-molecule microarray, 635/667 nm fluorescence, primary screen (AID 1151); conditions: 635 nm fluorescence, higher = more signal;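 note: Shh protein binding to compounds spotted on small-molecule microarray slides; score combines spot fluorescence intensity with signal-to-noise across triplicate slides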
[11] = optical density shifts of acrAB sulA E. coli – strain DRC41, OD650, 48 h, E. coli filamentation inducer project, primary screen (AID 1152); conditions: higher = more signal, called active from +8 up or from −8 down;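 note: E. coli MC1000 strain DRC41 lacking acrAB efflux pump and sulA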
[12] = probe aLefty1 binding on compound microarray – biochemical, small-molecule microarray, 635/667 nm fluorescence, primary screen (AID 1153); conditions: higher = more signal;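 note: score merges spot fluorescence with signal-to-noise ratio from the scanned slide images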
[13] = plasmodial surface anion channel blockers, osmotic lysis – cell-based, P. falciparum Indochina, OD700, 1 h, primary screen (AID 1154); conditions: P. falciparum Indochina infected RBC osmotic lysis, higher = more signal, called active from +8 up or from −8 down
[14] = plasmodial surface anion channel blockers, osmotic lysis – cell-based, P. falciparum Indochina, OD700, 2 h, primary screen (AID 1155);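 note: lysis reports solute entry through the parasite surface anion channel PSAC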; conditions: P. falciparum Indochina infected erythrocytes, higher = more signal, called active from +8 up or from −8 down
[15] = changes in parasitized red cell lysis, either direction – P. falciparum Indochina, OD700, 3 h, PSAC antagonist project, primary screen (AID 1156); conditions: P. falciparum-infected erythrocytes, osmotic lysis, higher = more signal, called active from +8 up or from −8 down
[16] = plasmodial surface anion channel blockers, osmotic lysis – cell-based, P. falciparum Indochina, OD700, 18 h, primary screen (AID 1157); conditions: P. falciparum Indochina infected erythrocytes, osmotic lysis OD700, 18 h; higher = more signal, called active from +8 up or from −8 down
[17] = S6 kinase pathway phospho-S6 level changes – cell-based, A549, cytoblot, luminescence, serum-stimulated, primary screen (AID 1158); conditions: 5 h, higher = more signal;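 note: serum-stimulated A549 lung adenocarcinoma cells; signal is phosphorylated S6 detected by cytoblot immunostaining with HRP secondary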
[18] = molecular target: NADPH oxidase 2 (Homo sapiens) (UniProt P04839); assay: compounds shifting NOX2 Amplex Red fluorescence – cell-based, HEK293-NOX2, PMA-stimulated, NOX inhibitor project, primary screen (AID 1159); conditions: 45 min, higher = more signal, called active from +8 up or from −8 down; note: test concentration not given here
[19] = molecular target: NADPH oxidase 4 (Homo sapiens) (UniProt Q9NPH5); assay: compounds shifting NOX4 Amplex Red fluorescence – cell-based, HEK293-NOX4, tetracycline-induced, NOX inhibitor project, primary screen (AID 1160); conditions: HEK293-NOX4, Amplex Red H2O2 fluorescence, 45 min; higher = more signal, called active from +8 up or from −8 down
[20] = molecular target: NADPH oxidase 5 (Homo sapiens) (UniProt Q96PH1); assay: compounds shifting NOX5 Amplex Red fluorescence – cell-based, HEK293-NOX5, NOX inhibitor project, primary screen (AID 1161); conditions: HEK293-NOX5, ionomycin, 45 min, higher = more signal
NADPH oxidase 5 (Homo sapiens), sequence (Q96PH1 whole entry, looked up): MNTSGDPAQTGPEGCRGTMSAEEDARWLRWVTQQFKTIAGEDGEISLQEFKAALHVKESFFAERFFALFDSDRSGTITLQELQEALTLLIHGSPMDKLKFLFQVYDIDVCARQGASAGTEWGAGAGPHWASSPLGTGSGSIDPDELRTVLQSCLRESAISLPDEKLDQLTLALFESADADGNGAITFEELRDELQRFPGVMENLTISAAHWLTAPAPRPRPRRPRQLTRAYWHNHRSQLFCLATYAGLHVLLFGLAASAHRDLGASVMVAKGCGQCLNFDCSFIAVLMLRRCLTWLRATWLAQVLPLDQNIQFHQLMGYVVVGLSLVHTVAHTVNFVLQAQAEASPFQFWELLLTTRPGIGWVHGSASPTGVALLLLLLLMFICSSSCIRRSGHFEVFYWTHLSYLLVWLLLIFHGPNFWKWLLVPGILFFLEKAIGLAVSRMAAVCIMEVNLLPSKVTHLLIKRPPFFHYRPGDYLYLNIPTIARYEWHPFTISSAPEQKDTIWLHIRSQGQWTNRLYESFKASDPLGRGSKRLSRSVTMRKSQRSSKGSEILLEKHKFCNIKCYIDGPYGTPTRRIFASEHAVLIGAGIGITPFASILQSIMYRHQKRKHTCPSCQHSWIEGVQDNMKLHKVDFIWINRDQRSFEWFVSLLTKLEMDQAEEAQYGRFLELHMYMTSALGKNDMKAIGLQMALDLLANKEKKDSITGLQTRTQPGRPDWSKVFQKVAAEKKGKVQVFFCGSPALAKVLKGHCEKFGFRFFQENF

NADPH oxidase 2 (Homo sapiens), sequence (P04839 whole entry, looked up): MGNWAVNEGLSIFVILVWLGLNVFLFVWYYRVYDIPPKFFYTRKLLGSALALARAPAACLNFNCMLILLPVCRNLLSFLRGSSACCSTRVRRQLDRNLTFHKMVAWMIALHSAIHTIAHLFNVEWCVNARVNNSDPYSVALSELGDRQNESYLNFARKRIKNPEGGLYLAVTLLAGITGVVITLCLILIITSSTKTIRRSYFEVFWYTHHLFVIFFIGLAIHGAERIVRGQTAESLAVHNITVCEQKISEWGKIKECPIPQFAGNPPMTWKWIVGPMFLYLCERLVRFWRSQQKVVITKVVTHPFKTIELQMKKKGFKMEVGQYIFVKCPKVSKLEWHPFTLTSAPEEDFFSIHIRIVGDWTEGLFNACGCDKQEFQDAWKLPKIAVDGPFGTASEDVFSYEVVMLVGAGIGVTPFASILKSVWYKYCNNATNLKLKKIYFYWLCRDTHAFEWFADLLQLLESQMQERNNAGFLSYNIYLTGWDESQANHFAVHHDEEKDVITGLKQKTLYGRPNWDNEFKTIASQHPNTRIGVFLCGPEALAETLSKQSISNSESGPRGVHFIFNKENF
Torsin-1A (Homo sapiens), sequence (O14656 whole entry, looked up): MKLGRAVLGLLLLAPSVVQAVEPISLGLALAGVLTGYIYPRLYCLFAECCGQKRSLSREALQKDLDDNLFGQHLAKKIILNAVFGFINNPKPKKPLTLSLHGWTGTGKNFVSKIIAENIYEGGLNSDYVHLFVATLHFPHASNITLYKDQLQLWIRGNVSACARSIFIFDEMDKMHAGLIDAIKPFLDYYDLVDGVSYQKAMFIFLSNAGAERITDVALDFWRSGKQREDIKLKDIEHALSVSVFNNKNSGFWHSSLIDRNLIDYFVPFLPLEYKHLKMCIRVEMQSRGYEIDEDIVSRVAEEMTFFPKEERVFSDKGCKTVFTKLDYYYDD
NADPH oxidase 4 (Homo sapiens), sequence (Q9NPH5 whole entry, looked up): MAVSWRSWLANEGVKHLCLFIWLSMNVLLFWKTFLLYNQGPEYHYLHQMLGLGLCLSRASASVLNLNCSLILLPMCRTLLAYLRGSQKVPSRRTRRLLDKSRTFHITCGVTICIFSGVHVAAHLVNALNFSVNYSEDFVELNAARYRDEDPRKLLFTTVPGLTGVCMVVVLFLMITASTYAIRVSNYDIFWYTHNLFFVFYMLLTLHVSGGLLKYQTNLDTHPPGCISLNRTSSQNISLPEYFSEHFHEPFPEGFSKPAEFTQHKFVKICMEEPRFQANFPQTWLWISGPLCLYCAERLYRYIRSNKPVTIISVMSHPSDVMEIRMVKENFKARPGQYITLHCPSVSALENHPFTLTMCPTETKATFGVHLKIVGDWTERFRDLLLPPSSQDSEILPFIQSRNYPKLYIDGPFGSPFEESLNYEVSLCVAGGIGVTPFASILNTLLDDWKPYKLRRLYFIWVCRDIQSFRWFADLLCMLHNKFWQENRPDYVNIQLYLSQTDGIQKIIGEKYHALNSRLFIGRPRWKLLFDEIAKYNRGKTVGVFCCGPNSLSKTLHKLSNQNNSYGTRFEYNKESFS
Streptavidin (Streptomyces avidinii), sequence (P22629 whole entry, looked up): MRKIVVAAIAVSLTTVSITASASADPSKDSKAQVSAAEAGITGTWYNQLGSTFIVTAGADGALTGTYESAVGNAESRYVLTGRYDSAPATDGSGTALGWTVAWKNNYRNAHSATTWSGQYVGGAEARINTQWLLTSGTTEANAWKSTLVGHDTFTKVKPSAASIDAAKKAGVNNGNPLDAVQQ

SMILES | composite z-score [1] | z-score [2] | z-score [3] | z-score [4] | z-score [5] | composite z-score [6] | composite z-score [7] | composite z-score (Torsin-1A (Homo sapiens) [8]) | composite z-score (Torsin-1A (Homo sapiens) [9]) | composite z-score [10] | z-score [11] | composite z-score [12] | z-score [13] | z-score [14] | z-score [15] | z-score [16] | z-score [17] | z-score [18] | z-score [19] | z-score [20]
C[C@@H](OCc1ccccc1)C1NC(=O)[C@@]23C(=O)N[C@@H](Cc4ccccc4)C2[C@H](C)[C@@]2(C)O[C@H]2C3/C=C/C/C=C\CNC(=O)CNC1=O (stereo not given in full) | -0.556 | -2.16 (inactive) | -0.295 (inactive) | -0.962 (inactive) | -0.88 (inactive) | -0.918 | -0.105 | 0.333 | -0.104 | 1.24 | -0.824 (inactive) | -0.012 | 1.53 (inactive) | 0.095 (inactive) | 0.543 (inactive) | -0.0634 (inactive) | -0.213 | 1.01 (inactive) | 1.32 (inactive) | 1.56
COc1ccc([Si](C)(C)[C@@H]2[C@@H](CCO)O[C@]3(C(=O)N(Cc4cccc(N5C(=O)c6cccc7cccc5c67)c4)c4ccccc43)[C@H]2C)cc1 | -0.101 | -5.93 (inactive) | 0.568 (inactive) | 7.33 (inactive) | -0.24 (inactive) | -0.138 | -0.128 | -0.516 | -0.252 | 0.552 | -0.21 (inactive) | 0.0449 | 3.33 (inactive) | 3.66 (inactive) | -0.0486 (inactive) | 2.34 (inactive) | 0.0181 | 0.498 (inactive) | 0.86 (inactive) | 2.42
CC(=O)NCCCC[C@@H]1NC(=O)[C@@H]2C[C@H](C(=O)O)[C@H](c3ccc(O)cc3)N2C1=O | -0.734 | 0.454 (inactive) | -0.646 (inactive) | -0.679 (inactive) | 0.407 (inactive) | -1.04 | -0.335 | -2.46 | -2.19 | -0.96 | 0.139 (inactive) | 0.202 | 1.15 (inactive) | 0.508 (inactive) | 1.08 (inactive) | 0.275 (inactive) | -0.544 | 1.03 (inactive) | -1.04 (inactive) | 0.422
COCCOC(=O)N1C(=O)[C@@]2(c3cc(C#Cc4ccc(OC)cc4)ccc31)[C@H](C(=O)N1CCCCCCC1)[C@H]1C(=O)O[C@H](c3ccccc3)[C@H](c3ccccc3)N1[C@@H]2c1ccc(O)cc1 | 0.164 | -5.16 (inactive) | -1.11 (inactive) | -1.02 (inactive) | -0.841 (inactive) | 0.123 | 0.696 | 0.536 | 0.864 | 1.47 | 0.785 (inactive) | 1.58 | 1.04 (inactive) | -0.134 (inactive) | -0.318 (inactive) | -0.518 (inactive) | 1.27 | -0.76 (inactive) | -0.951 (inactive) | -1.4
CCOC(=O)C[C@H]1[C@H](OC(=O)c2ccc(C(=O)c3ccccc3)cc2)[C@@H](NC(=O)c2ccc3ccccc3c2)c2cc(OCCCO)ccc2N1C(=O)c1ccccc1 | 0.173 | -0.0506 (inactive) | -0.0382 (inactive) | 0.0777 (inactive) | -0.506 (inactive) | 0.849 | -0.105 | 0.196 | 0.321 | 0.867 | -0.558 (inactive) | -0.0134 | 0.137 (inactive) | -0.0012 (inactive) | -0.97 (inactive) | 0.189 (inactive) | -0.357 | 0.311 (inactive) | 0.945 (inactive) | 1.06
CCN(CC)c1ccc(N2CC=CC34O[C@@H]5/C=C\CCC(C)OC(=O)C5[C@H]3C(=O)N(CCO)[C@@H]4C2=O)cc1 (stereo not given in full) | -0.442 | -1.33 (inactive) | 0.655 (inactive) | 0.195 (inactive) | -0.295 (inactive) | -0.21 | -0.0774 | -1.12 | -1.25 | 0.414 | -0.244 (inactive) | 0.33 | 3.17 (inactive) | 0.615 (inactive) | 0.411 (inactive) | 0.162 (inactive) | -0.369 | -0.361 (inactive) | 0.785 (inactive) | 1.36
O=C(N1CCCCC1)[C@@]1(Cc2ccccc2)COC(c2ccc(OCCCO)cc2)=N1 | 1.03 | -2.49 (inactive) | 0.496 (inactive) | -0.128 (inactive) | -0.628 (inactive) | 0.85 | 0.322 | 0.442 | 0.67 | 0.934 | 0.436 (inactive) | 0.461 | 20.9 (active) | 3.44 (inactive) | 1.32 (inactive) | 0.42 (inactive) | -0.666 | -4.59 (inactive) | -0.936 (inactive) | -2.26
CC(C)(C)OC(=O)CC[C@]1(C(=O)O)N=C(c2ccc(OCCCO)cc2)O[C@H]1c1ccccc1 | -0.221 | -1.48 (inactive) | -0.278 (inactive) | -0.986 (inactive) | -0.72 (inactive) | 0.235 | -0.102 | -0.272 | 0.113 | -0.899 | 1.11 (inactive) | -0.362 | 11.9 (active) | 1.08 (inactive) | -0.0867 (inactive) | -0.284 (inactive) | 0.733 | 0.643 (inactive) | 0.228 (inactive) | 1.68
